Laboratory results published in PubChem BioAssay AID488857 (Sanford-Burnham Center for Chemical Genomics, 2010).
About 560 (40%) of roughly 1,400 compounds were called active.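 The calls were made as follows: active = mean inhibition over duplicate tests at 10 µM above 50%; inactive = the rest.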 The set was probably picked from earlier hits. The list shows a part of the results.

Assay: ASC/caspase-1 reporter retest in S. cerevisiae at one dose, specificity check for NALP1 project (AID 488857)
Settings: S. cerevisiae ASC/Caspase-1, beta-galactosidase luminescence, 24 h; at 10 µM; active compounds read high

Structure (SMILES) | inhibition
Cc1[nH]c2ccccc2c1C(=O)CSc1nc2ncc(Cl)cc2[nH]1 | 36.2% (inactive)
COc1cc(C2Nc3ccccc3C(=O)N2c2ccccc2)ccc1O (configuration not stated) | 15.1% (inactive)
CCN1CCN(c2cc(C(C)C)nc3c(-c4ccccc4)c(C)nn23)CC1 | 52.5% (active)
Cc1cc(N2CCOCC2)n2ncc(-c3ccccc3)c2n1 | 71.5% (active)
O=C(CCSc1nc2cc(Cl)ccc2o1)N1CCOCC1 | 32.5% (inactive)
Cc1ccc(S(=O)(=O)NC2=NCN(CCOC(=O)c3ccc([N+](=O)[O-])cc3)CN2)cc1 | 14.1% (inactive)
COC(=O)c1ccccc1SC1CC(=O)N(c2cccc(C)c2)C1=O (configuration not stated) | 37.6% (inactive)
CC1=C/C(=N\OS(=O)(=O)c2ccccc2)C(C(C)C)=CC1=O | 91.2% (active)
Cc1ccc(Sc2nnc(Cc3ccccc3)c3ccccc23)cc1 | 48.1% (inactive)
O=C1C=CCC(/C=C/c2ccccc2)O1 (configuration not stated) | 63% (active)
COc1ccc(C)cc1NC(=O)c1ccc(OC(F)F)cc1 | 66.2% (active)
Cc1cccc(N/C=C/C(=C(C#N)C#N)N(C)C)c1 | 38.1% (inactive)
Cc1nc(/N=C(\N)NC(=O)N2c3ccccc3Sc3ccccc32)nc2ccccc12 | 53.6% (active)
CC(C)(C)c1ccc(COn2c(=O)c(-c3ccco3)[n+]([O-])c3ccccc32)cc1 | 39.7% (inactive)
Cc1cccc(OCCCSc2nc3ccc(C)cc3[nH]2)c1 | 83.2% (active)
CCOc1ccc(NC2=C(OC)C(=O)c3ccccc3C2=O)cc1 | 44.1% (inactive)
Cc1nc(-c2ccccc2)cn2c1nc1ccccc12 | 59.9% (active)
CCCCCCOc1ccc(N2C(=O)CC(N3CCC(C(=O)OCC)CC3)C2=O)cc1 (configuration not stated) | 45.4% (inactive)
COc1ccc(NC(=O)C2CCN(C(=O)c3ccc(OC)cc3)CC2)cc1 | 26.8% (inactive)
COc1ccc(CNc2cccc(F)c2)cc1Br | 72.2% (active)
CC1CCCN(CCOCCOc2ccc(Br)cc2Cl)C1 (configuration not stated) | 59.5% (active)
CC(C)NC(=O)CSc1nc(-c2ccccc2)cs1 | 52% (active)
O=C(Nc1cccc(O)c1)c1cc(-c2ccco2)on1 | 79.8% (active)
CCOc1nnc(C)c2c(C)n(-c3cccc(Cl)c3)nc12 | 28.1% (inactive)
Cc1cc(C)cc(NS(=O)(=O)c2ccc(NC(=S)NC(=O)c3ccc(Br)o3)cc2)c1 | 43.1% (inactive)
CCCCCCCCCCCCCCCCn1cc[n+](C)c1 | 89.7% (active)

Structure (SMILES) | inhibition
COC(=O)c1ccccc1NC(=O)CN1CCC(n2nnc3cc(F)ccc32)CC1 | 33.6% (inactive)
Cc1oc(-c2ccccc2Cl)nc1CSc1nc2c(c(=O)[nH]1)CCC2 | 21.4% (inactive)
O=C(c1ccco1)N1CCN(Cc2cn[nH]c2-c2cccc3ccccc23)CC1 | 26% (inactive)
NC(=S)N/N=C/c1coc2c(ccc3ccccc32)c1=O | 58% (active)
CN1/C(=C\C(=O)c2cccs2)C(C)(C)c2ccccc21 | 40% (inactive)
CCCCN(CC)S(=O)(=O)c1ccccc1 | 8.05% (inactive)
CN(C)c1nc(N)nc(CSc2nnnn2-c2ccc(C(=O)O)cc2)n1 | 18.2% (inactive)
C/C(=N\NC(=O)Nc1ccccc1)c1ccccc1 | 41.4% (inactive)
CCC(C)NCCOc1cccc(Br)c1 (configuration not stated) | 39.6% (inactive)
Cc1ccc(-n2nnnc2C(Cl)c2nnnn2-c2ccc(C)cc2)cc1 | 40.1% (inactive)
Cc1nc2ccc(NC(=O)c3cc([N+](=O)[O-])cc([N+](=O)[O-])c3Cl)cc2s1 | 42.2% (inactive)
Fc1ccc(NC(=S)N2CCSC2c2cccs2)cc1 (configuration not stated) | 25.8% (inactive)
CCOC(=O)CNC(c1ccccc1)c1cc(Br)ccc1NC(=O)CCN1CCOCC1 (configuration not stated) | 44.6% (inactive)
Nc1nc2ccc(Oc3ccccc3)cc2s1 | 96.2% (active)
Cc1ccc(/C=N/NC(=O)c2ccc3nc[nH]c3c2)o1 | 47.4% (inactive)
COc1ccc(CC2(C)OC(c3ccc(C)cc3)=NN2C(C)=O)cc1 (configuration not stated) | 59% (active)
COC(=O)CSC1=C(C#N)C(=O)NC(c2ccccc2)S1 (configuration not stated) | 39.5% (inactive)
CCOc1ccc(NC(=O)c2cc3c(C)nc4ccccc4c3o2)cc1 | 33.2% (inactive)
CN(C)S(=O)(=O)c1ccc(N2CCCC2)c(C(=O)Nc2nc3ccccc3s2)c1 | 42.1% (inactive)
O=[N+]([O-])c1ccc(N2CCN(C(=S)Nc3ccccc3)CC2)cc1 | 35.5% (inactive)
CCOCCCNCc1ccc(OCc2ccccc2Cl)cc1 | 45.9% (inactive)
CC1CCCC(NC(=O)C2CCN(S(=O)(=O)N3CCCCC3)CC2)C1C (configuration not stated) | 36.5% (inactive)
Cc1ccn2cc(-c3ccc(NC(=O)c4ccco4)cc3)nc2c1 | 86.5% (active)
CCOC(=O)c1ccccc1NC(=O)COc1cc(=O)n(CC)c2ccccc12 | 33.4% (inactive)
N/C(Cc1cccs1)=N\OC(=O)COc1ccccc1Cl | 59.1% (active)
O=C(NCc1ccc(F)cc1)c1cc(-c2ccco2)on1 | 52.4% (active)

Structure (SMILES) | inhibition
CNc1ccc(/C=C/C(=O)c2ccc3c(c2)OCCO3)cc1[N+](=O)[O-] | 66.7% (active)
Cc1cc(C(=O)COC(=O)c2ccc[nH]c2=O)c(C)n1-c1ccc(F)cc1 | 52.3% (active)
CCn1c2ccccc2c2cc(NC(=O)c3ccc(C)c([N+](=O)[O-])c3)ccc21 | 45.8% (inactive)
CCn1ncc(C(=O)Nc2cccc(Cl)c2)c1C | 54.3% (active)
CCCCn1cnc2c1c(=O)[nH]c(=O)n2CCCC | 7.55% (inactive)
CC(C)c1nc2sc3c(=O)[nH]c(=S)[nH]c3c2c2c1CCC2 | 32% (inactive)
COc1ccc(C(=O)Cn2c(C(=O)/C=C/c3ccccc3)nc3ccccc32)cc1 | 39% (inactive)
Cc1cccnc1NC(=O)c1ccccc1NC(=O)C(C)(C)C | 41.2% (inactive)
CCCc1ccc(-c2c(C)sc(N)c2C#N)cc1 | 51.2% (active)
CNC(=O)c1nnsc1S(=O)c1ccc(Cl)cc1 (configuration not stated) | 78.5% (active)
O=C(NC(=S)NCCCN1CCOCC1)c1ccc([N+](=O)[O-])cc1 | 37% (inactive)
CCn1nc(C)cc1Nc1ccccc1 | 32.9% (inactive)
CCn1c(COc2ccccc2C)nnc1SCC(=O)N1CCN(c2ccccc2)CC1 | 40.5% (inactive)
O=C(Nc1nc(-c2ccco2)c(-c2ccco2)s1)C1CCC1 | 45.5% (inactive)
C=CCNc1oc(COc2ccc(C)cc2)nc1C#N | 56.6% (active)
CC1CCC2C(=O)N(c3ccc(C(=O)Oc4cccc5cccnc45)cc3)C(=O)C2C1 (configuration not stated) | 44.9% (inactive)
O=C(Nc1cccnc1)Nc1ccc2c(c1)OCO2 | 43.5% (inactive)
COC(=O)/C=C/C(=O)N1CCN(c2cccc(Cl)c2)CC1 | 62.8% (active)
Nc1ccc(Oc2cccc(Oc3ccc(N)cc3)c2)cc1 | 48% (inactive)
CC1(C)CC(=O)c2cc(C(=O)O)c(=O)n(-c3ccccc3)c2C1 | 37.4% (inactive)
COC(=O)c1cc(=O)n(-c2c(Cl)cc(C(F)(F)F)cc2Cl)[nH]1 | 34.8% (inactive)
Cc1ccc(C(=O)NCCCNc2ccc(C(F)(F)F)cc2[N+](=O)[O-])cc1 | 46.6% (inactive)
O=C(c1ccc(F)cc1)c1cn(Cc2ccc(F)cc2)c2cc3c(cc2c1=O)OCCO3 | 44.1% (inactive)
COc1ccccc1NC(=O)c1ccc(C)s1 | 50.4% (active)
CCOc1ccccc1C(=O)Nc1cnn(Cc2ccc(F)cc2)c1 | 61.2% (active)
Cc1cc2ccccn2c1C(C[N+](=O)[O-])c1ccc(N(C)C)cc1 (configuration not stated) | 21.9% (inactive)

Structure (SMILES) | inhibition
CC(=O)Nc1cccc(OCCCNC(=O)C2CCC2)c1 | 39.1% (inactive)
O=C(/C=C\Nc1cccc(F)c1)c1cccs1 | 47.2% (inactive)
C=C(C)COc1ccc2c(CC)cc(=O)oc2c1C | 61.5% (active)
COc1ccc(C(=O)c2c(C(F)(F)F)oc3c2C(=O)c2ccccc2C3=O)cc1 | 20.5% (inactive)
O=S(=O)(Nc1ccncc1Cl)c1ccccc1 | 25.1% (inactive)
COCCCNCCOc1ccc(C(C)(C)c2ccccc2)cc1 | 64.7% (active)
O=C(Nc1cc(N2CCOCC2)ncn1)NC1(C(F)(F)F)Oc2ccc(Cl)cc2O1 (configuration not stated) | 36.8% (inactive)
CC(=O)C1=C(O)C(=O)N(CCC(=O)O)C1c1ccc(Cl)cc1Cl (configuration not stated) | 35.7% (inactive)
CC(=O)N1CCCc2cc(S(=O)(=O)N3CCc4ccccc4C3)ccc21 | 45.2% (inactive)
COc1ccc(C2=NN3C(=O)c4c(ccc(OC)c4OC)C3C2)cc1 (configuration not stated) | 50.4% (active)
Cn1c(=O)c([N+](=O)[O-])c(-n2cnc3ccccc32)c2ccccc21 | 14.3% (inactive)
COc1ccc(CCNC(=O)c2sc3cc(C)ccc3c2Cl)cc1 | 43.6% (inactive)
Cc1nc2c(ccc3c2ccc2nc(C)sc23)s1 | 38.2% (inactive)
CCNC(=S)SCCOc1ccccc1C | 79.3% (active)
CCCCCCCCCCCCCCCC[n+]1ccc(/C=N/O)cc1 | 85.1% (active)
CCOC(=O)Nc1ccc2c(C)cc(=O)oc2c1 | 58.4% (active)
CC(C)c1nc2sc3c(=O)[nH]cnc3c2c2c1CCC2 | 23.9% (inactive)
COc1cccc(/C=N/NC(=O)CCc2c(C)n[nH]c2C)c1 | 30.6% (inactive)
O=C1Cc2ccccc2C(=O)N1OCc1ccc(Cl)cc1Cl | 29.5% (inactive)
CCOC(=O)N1CCN(c2ccc(Cl)c(Cl)c2)CC1 | 68.9% (active)
COc1ccccc1NC(=O)Nc1ccc2c(c1)nnn2C | 25.1% (inactive)
COC(=O)COc1ccc(S(=O)(=O)NCCC2=CCCCC2)cc1Cl | 40.1% (inactive)
Cc1ccsc1/C=N/n1c(-c2ccccn2)n[nH]c1=S | 54.9% (active)
C/C(=N\Nc1nc2c(s1)CCCC2)c1ccccc1 | 37.2% (inactive)
